Experimental data taken from ChEMBL document CHEMBL4888484, “Replenishing the malaria drug discovery pipeline: Screening and hit evaluation of the MMV Hit Generation Library 1 (HGL1) against asexual blood stage Plasmodium falciparum ,using a nano luciferase reporter read-out” (2022).
The whole screen tested about 4,800 compounds, of which about 420 (8.8%) showed an effect of 50% or more. The full list was thinned out, with strong results kept by preference.

System: Plasmodium falciparum
Experiment: Confirmatory screen in NF54 nanoGlo assay, in single point, at 2uM, 72h
Assay type: functional, Erythrocyte
Settings: timepoint 72 hour

Row | Structure (SMILES) | % Inhibition [%]
1 | CC(C)(C)OC(=O)NC1CCCN(CC2CN(c3ccc(F)cc3)C(=O)O2)C1 (stereo unspecified) | -8
2 | Fc1ccccc1N1CCN(C2CCN(Cc3c[nH]c4ccccc34)CC2)CC1 | 4
3 | N#C[C@@H](C(=O)NCc1cccnc1)c1nc(-c2ccccc2)cs1 | -1
4 | O=C(N[C@H](c1ccccc1)C1CC1)c1cccnc1O | -9
5 | C[C@H](NC(=O)c1cc(C2CC2)[nH]n1)c1nccs1 | -11
6 | CC(C)N1CCC2(CC1)N=C(c1ccc3c(c1)OCO3)C[C@@H](c1cc(Cl)ccc1O)N2 | 41
7 | O=S(=O)(c1ccc(F)cc1)n1ccc(-c2cccc(OCc3ccc(Cl)cc3Cl)c2)n1 | -4
8 | CCc1ncoc1C(=O)NCC(F)(F)c1cc(F)cc(F)c1 | -10
9 | Cc1ccc(N2CCN(c3c(C(=O)N4CCCCC4)cnc4ccc(F)cc34)CC2)cc1 | -8
10 | Cc1ccc(Cn2c(=O)c(N3CCC[C@H](C(=O)NCc4ccccc4F)C3)nc3ccccc32)cc1 | -4
11 | CC(C)(C)c1cc([C@H](c2ccc(Cl)cc2)N2CCCCC2)cc(C(C)(C)C)c1O | 2
12 | COc1ccc(-n2ncc3c(NCCNC(=O)c4ccccc4Cl)nc(C)nc32)cc1 | -12
13 | O=C(Nc1nn(Cc2ccccc2)cc1Cl)c1cc(-c2ccc(OC(F)F)cc2)[nH]n1 | 4
14 | CC(C)(C)c1ccc(-c2cc(C[C@H]3CNCC[C@H]3CC(=O)NCCN3CCOCC3)no2)cc1 | 9
15 | CN(Cc1cccnc1)c1ccc(S(=O)(=O)C(F)F)cc1 | -5
16 | CCc1cccc(NC(=O)N2CCN(C3=CC4=NC[C@H](C)N4C=N3)CC2)c1 | 46
17 | CC(C)NC(=O)N(C)Cc1ccc(F)cc1 | 0
18 | Cc1ccc(S(=O)(=O)Cc2nc(-c3ccc(C(=O)NCc4ccccc4C)cc3)oc2C)cc1 | -13
19 | COc1cccc(NC(=O)c2ccc3c(c2)N(C)[C@@H]2CCCCCN2C3=O)c1 | 5
20 | Cn1c(Cc2n[n+]3c(-c4ccccc4)cc(-c4ccccc4)nc3n2C)n[n+]2c(-c3ccccc3)cc(-c3ccccc3)nc12 | 99
21 | COc1ccc(-c2cc(C[C@H]3CNCC[C@H]3CC(=O)Nc3ccccc3)no2)cc1 | -7
22 | O=C1CCc2[nH]c(=O)n(C3CCCCC3)c(=O)c21 | 4

Row | Structure (SMILES) | % Inhibition [%]
23 | Oc1ccc2ncccc2c1[C@@H](Nc1ccccn1)c1cccc(Br)c1 | 67
24 | CCN(CC)CCn1c2ccccc2n2cc(-c3ccc(Br)cc3)nc12 | 59
25 | COC1CCCCC1NC(=O)c1ccc(-c2noc(C(F)(F)F)n2)cc1 (stereo unspecified) | -1
26 | Cc1ccc(S(=O)(=O)c2c(NS(=O)(=O)c3ccccc3)n(CCc3ccccc3)c3nc4ccccc4nc23)cc1 | 100
27 | Cc1cc(-c2ccccc2)nc(O)c1S(C)(=O)=O | -3
28 | Cc1cccc(C(=O)Nc2ccc(N3CCCCCC3)cc2C(=O)O)c1 | -10
29 | O=C(Nc1ccc(N2CCn3c(nc4cc(Cl)ccc43)C2)cc1)c1ccc(F)cc1 | -6
30 | COc1ccc(C(=O)N(C(=O)c2ccc(OC)cc2)c2c3c(nc4ccccc24)CCCC3)cc1 | 72
31 | O=C(C[C@H]1CCC(=O)N(CC2CC2)CC1)Nc1ccccc1F | 4
32 | COCCCN1CC(=O)N[C@@H]2CN(C(=O)CCc3cccnc3)CC[C@@H]2OCc2cccc(c2)Oc2cc(ccc2OC)C1 | 14
33 | COc1ccc2oc(-c3ccc(CNC(=O)c4ccc(C)cc4)cc3)nc2c1 | -3
34 | CCCCC12CN(S(=O)(=O)c3ccccc3)CC(C)(CN(S(=O)(=O)c3ccccc3)C1)C2=O | -5
35 | Cc1nn(C)c(C)c1-c1cc(C(=O)Nc2sc3c(c2C#N)CCCC3)c2ccccc2n1 | -13
36 | Cc1nnc2sc(Nc3ccccc3)nn12 | -2
37 | CCN(CC)S(=O)(=O)c1ccc2c(c1)CCCN2C(=O)c1ccc2ccccc2c1 | 1
38 | CC1CC(Nc2ncnc3cc(Br)ccc23)CCN1C (stereo unspecified) | 96
39 | CC1CN(S(=O)(=O)CC2CCOC2)c2ccc(F)cc2O1 (stereo unspecified) | -2
40 | Cc1ccnc(CNC(=O)N[C@H]2CCc3ccc(F)cc32)c1 | -10
41 | COc1ccsc1S(=O)(=O)N1CCC(n2ccnc2)CC1 | -3
42 | CCN(C(C)=O)c1ccc(Cl)cc1F | -13
43 | COc1ccc(CC[C@](C)(O)c2cc(C(N)=O)no2)cc1 | -9
44 | CC[C@H]1CN2C=NC(N3CCN(C(=O)Nc4cc(F)cc(F)c4)CC3)=CC2=N1 | 35

Row | Structure (SMILES) | % Inhibition [%]
45 | Cc1cccc(NS(=O)(=O)c2cc(C(=O)NCc3ccc4c(c3)OCO4)ccc2Cl)c1C | 5
46 | CC(C)(C)CC(=O)NC[C@H]1OC[C@@H](NC2CCCC2)[C@@H]1O | 3
47 | COc1ccc(CNCc2ccc(C)cc2)cc1Cn1ccnc1 | 42
48 | COc1ccc(C2CC(c3ccccc3)N(C(C)=O)c3ncnn32)cc1 (stereo unspecified) | -9
49 | Cc1nn(C)c2c(N3CCc4ccccc4C3)nc(C3CC3)nc12 | -7
50 | O=S(=O)(c1ccc(Cl)cc1)N1CCC(c2cc(-c3cccc(C(F)(F)F)c3)[nH]n2)CC1 | -1
51 | Cc1c([C@@H](NCc2ncccc2O)C(C)C)oc2ccccc12 | 99
52 | Cc1ccc(S(=O)(=O)NCC2(CNS(=O)(=O)c3ccc(C)cc3)CN(S(=O)(=O)c3ccc(C)cc3)C2)cc1 | 7
53 | CCc1nn(C)cc1CN(Cc1cccc(O)c1)C1CCC(O)CC1 (stereo unspecified) | -3
54 | COc1cc(=O)c(C(=O)N2CCC(C(N)=O)CC2)nn1-c1ccc(F)c(F)c1 | 3
55 | COc1ccc(-c2cc(C(=O)NC3CCN(C(C)C)CC3)c3ccccc3n2)cc1OC | -7
56 | O=S(=O)(c1ccc(Br)cc1)N1CCOC12CCCCC2 | -7
57 | Cc1cc2nnc(-c3nc4ccccc4[nH]3)c(N)n2n1 | -10
58 | Cc1cccc(CN2CCC[C@H](C(=O)c3ccc4c5c(cccc35)CC4)C2)n1 | 63
59 | O=C(O)Cc1sc(-c2ccc(Cl)cc2)nc1-c1ccc(Oc2ccccc2)cc1 | 0
60 | Cc1ccc(C(=O)Nc2ccc(N3CCN(CCC#N)CC3)cc2C(=O)O)cc1 | -12
61 | Cc1noc(C)c1CS(=O)(=O)CCC(=O)NC1CCCCC1 | -11
62 | COc1ccc(CCNC(=O)c2cc3c(=O)[nH]c(C)cn3n2)cc1OC | 67
63 | Cc1cc(C(=O)Nc2ccc3ccccc3c2)co1 | -5
64 | CC(C)C(=O)NCC(=O)Nc1ccc(C(F)(F)F)cc1 | -15
65 | Nc1nccnc1C(=O)NCc1ccc(Cn2ccnc2)cc1 | -5
66 | CN1CCC(n2ncc3[nH]c(-c4ccc(C(F)(F)F)cc4)nc32)CC1 | 96

Row | Structure (SMILES) | % Inhibition [%]
67 | O=C(NCc1cccc(F)c1)[C@H]1CCCN(c2nc3ccccc3n(Cc3ccccc3)c2=O)C1 | 5
68 | Cc1cc(NC(=O)Cn2ncnc2-c2cccc(C#N)c2)n(C)n1 | -1
69 | COc1ccc(-c2nccn3cc(C(=O)N4CCN(c5cccc(OC)c5)CC4)nc23)cc1 | -6
70 | Cc1ncc(C(=O)Nc2cc3c(=O)[nH]cnc3cc2F)c(C2CC2)n1 | 3
71 | O=C(c1ccc2c(c1)OCCCO2)N1CCCCC1 | -3
72 | C[C@@H](CCc1ccccc1)NC(=O)c1cnn2c3c(cnc12)CCCC3 | -8
73 | O=C(NC1CCCCCC1)c1cn(CC2(O)CCN(Cc3ccccc3)CC2)nn1 | -4
74 | O=S(=O)(c1ccco1)N1CC[C@H](Oc2ccccc2)C1 | 2
75 | COc1ccc(NC(=O)C2=NN(CC(=O)Nc3cccc(OC)c3)C(=O)CC2)cc1 | -12
76 | CC(C)N1CCN(C(=O)CN2N=C(c3nc(-c4ccccc4)no3)CCC2=O)CC1 | 5
77 | CC[N+](CC)(CC(=O)OC1CC2CCC1(C)C2(C)C)CC(=O)OC1CC2CCC1(C)C2(C)C (stereo unspecified) | 83
78 | O=c1[nH]nc(-c2ccc3ccccc3c2)c2conc12 | 18
79 | COc1ccc(CC(=O)Nc2cc(C)n(-c3cccc(Cl)c3)n2)cc1 | 81
80 | CCc1ccc(CN2C(=O)c3c(C(=O)OC)ncn3C[C@@]2(C)C(=O)NC2CCCC2)cc1 | -6
81 | O=C(Nc1ccc(N2CCn3c(nc4ccccc43)C2)cc1)c1ccc(F)cc1 | 9
82 | CCC[C@H](NC(=O)c1ccc(Cl)o1)c1nnn[nH]1 | 6
83 | CCOC(=O)c1cc(F)cc(S(=O)(=O)Nc2ccnc3ncnn23)c1 | 34
84 | O=C(NCc1ccccc1)c1cnn2c3c(cnc12)CCCCCC3 | 2
85 | CC(C)(C)C(=O)NCCNC(=O)c1ccccn1 | 8
86 | COc1cccc(C(=O)C[n+]2cc(-c3ccc(Br)cc3)n(C)c2N)c1 | -3
87 | Cc1cc(C)c(OC(=O)c2ccc(Cl)cc2Cl)c(CNC(=O)c2ccccc2)c1 | -16
88 | Oc1ccccc1CNc1cccc2cccnc12 | 98

Row | Structure (SMILES) | % Inhibition [%]
89 | O=C(NCCN1CCCC1)c1ccc2nc(-c3ccc(Cl)cc3)cn2c1 | 18
90 | Cc1cc(S(=O)(=O)NC(=O)CCC(C)C)c(C)o1 | -7
91 | COCCN1CCc2c(C)nc3c(-c4ccc(OC)c(OC)c4)cnn3c21 | 6
92 | COC(=O)c1c(NC(=O)[C@H]2CCCN(S(=O)(=O)c3cnn(C)c3C)C2)cnn1C | 4
93 | COc1ccnc(N2CCc3nn(C(C)C)c(=O)cc3C2)n1 | -4
94 | Cc1cc(NC(=O)Cn2c(=O)n(CCc3ccccc3)c(=O)c3ccccc32)no1 | 4
95 | COC(=O)CN(c1ccccc1)S(=O)(=O)c1ccc2nncn2c1 | -1
96 | COc1ccc(NC(=O)Cn2c(C(F)(F)F)nc3cc4c(cc32)OCCCO4)cc1 | 4
97 | Cc1noc(C)c1CN1CCCN(C(=O)c2n[nH]c3ccccc23)CC1 | 0
98 | Cc1nccc(N(C)C2CC(Oc3ccccc3)C2(C)C)n1 (stereo unspecified) | -5
99 | Cc1nn(C)c(Cl)c1NC(=O)OCc1ccc(F)cc1 | -4
100 | COc1ccc(S(=O)(=O)N2CCN(C(=O)N(C)C)[C@@H]2c2ccccc2)cc1 | 0
101 | Cc1nn(-c2ncccn2)c2c1[C@@H](c1ccccc1)CC(=O)N2 | -16
102 | COc1cc(OC)nc(-n2nc(C)cc2C(=O)Nc2ccc(Cl)cc2)n1 | 10
103 | O=C(Nc1ccn(Cc2cccnc2)n1)c1ccc(-c2ccccc2F)o1 | -2
104 | CCC(=O)N1CCN(c2cc(Nc3ccc(C)cc3)nc(C)n2)CC1 | -1
105 | CCC[C@]1(C)NC(=O)N(c2csc(-c3ccccc3)n2)C1=O | -3
106 | Cc1cc(N2CC(OCc3ccccc3)C2)nc(Nc2cccc(O)c2)n1 | 96
